Source: PubChem BioAssay AID1421 (Emory University Molecular Libraries Screening Center, 2008)
Screen size: about 1,300 compounds; about 140 (11%) were called active. No rule for the calls is given here. Only a sample is shown. Potency and affinity values are given separately.

The molecules below were run against Prostaglandin E2 receptor EP2 subtype (Homo sapiens) (UniProt P43116) (assay: EP2 receptor modulators, dose response, cell-based, human EP2, PGE2 EC50 shift (AID 1421)). Details: EP2-expressing cells, PGE2 EC50 shift by compound; at 20 µM.
Prostaglandin E2 receptor EP2 subtype (Homo sapiens), sequence (P43116 whole entry, looked up): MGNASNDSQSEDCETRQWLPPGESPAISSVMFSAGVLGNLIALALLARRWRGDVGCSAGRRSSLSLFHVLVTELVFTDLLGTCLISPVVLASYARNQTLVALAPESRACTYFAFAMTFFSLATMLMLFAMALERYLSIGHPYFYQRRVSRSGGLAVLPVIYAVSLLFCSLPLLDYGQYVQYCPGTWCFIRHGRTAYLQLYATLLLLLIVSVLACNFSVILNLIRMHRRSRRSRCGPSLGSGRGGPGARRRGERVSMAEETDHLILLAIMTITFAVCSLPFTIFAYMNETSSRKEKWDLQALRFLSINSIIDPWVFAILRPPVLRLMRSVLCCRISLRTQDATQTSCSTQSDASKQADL

PGE2 EC50 with compound, inactive:
Cn1c(=O)c2c(nc(CN3CCN(c4ccccc4)CC3)n2Cc2c(F)cccc2Cl)n(C)c1=O 0.37 nM
CCn1c(=NC(=O)c2ccc(S(=O)(=O)N3CCOCC3)cc2)sc2cccc(OC)c21 1.76 nM
Cn1c(=O)c2c(nc(SCC(=O)N3CCc4ccccc4C3)n2C)n(C)c1=O 0.76 nM
COc1cccc(N=c2oc3c(C)ncc(CO)c3cc2C(=O)Nc2ccccc2OC)c1 0.96 nM
COc1cc2ccccc2cc1C(=O)NC(=S)Nc1cc(C(=O)O)ccc1C 58.1 nM
Cc1cc2cc3c(cc2nc1SCC(=O)OC(C)C)OCO3 0.21 nM
Cc1cc(SCC(=O)c2ccccc2)nc2ccccc12 1.19 nM
C=CCSc1nc(N(CC)CC)c2sccc2n1 0.61 nM
O=c1c2ccccc2n(Cc2ccc(Cl)cc2)c(=O)n1Cc1ccco1 0.38 nM
Cc1cccc(Cn2c(=O)n(Cc3ccco3)c(=O)c3ccccc32)c1 0.31 nM
CCOC(=O)c1sc2nccc(N(C)C)c2c1N=CNOCc1ccccc1 0.21 nM
c1ccn(-c2ncnc3sc4c(c23)CCCC4)c1 0.38 nM
CSc1nnc2c3ccccc3c3ccccc3c2n1 0.24 nM
Fc1ccccc1Nc1nc2c(s1)CCc1ccccc1-2 0.26 nM
C=C[C@@](C)(O)CCC1C(=C)C[C@H](O)C2C(C)(C)CCCC12C (stereo partly specified) 0.59 nM
COC(=O)CSc1nc(Cc2ccccc2)nc2ccccc12 0.17 nM
CCOC(=O)CSc1nc(Cc2ccccc2)nc2ccccc12 0.35 nM
CCN(Cc1cc(Cl)cc(C)c1O)Cc1c(O)ccc2ccccc12 0.73 nM
Cc1ccc(-c2cccc(C(=O)NCc3ccccc3)n2)c2ccccc12 0.42 nM
COC(=O)c1c(C)nc2ccccc2c1-c1ccccc1 0.22 nM
CCCn1c(C)nc2c(c1=O)c1nc3ccccc3nc1n2CCC1=CCCCC1 0.36 nM
CCCCOc1ccccc1NC(=O)c1scc2c1OCCO2 0.31 nM
O=C(Nc1cccc(Cl)c1N1CCCCC1)c1ccc2c(c1)OCCO2 0.26 nM
CCOC(=O)c1c(NC(=O)CSc2nnnn2CC)sc(C)c1C 0.73 nM
O=C(Nc1ccccc1)c1nn(-c2cccc(C(F)(F)F)c2)ccc1=O 0.1 nM
O=C(Cc1ccccc1)Nc1ccccc1N1CCN(c2ccccc2)CC1 0.28 nM
O=C(COc1ccccc1)Nc1ccccc1N1CCN(c2ccccc2)CC1 0.2 nM
CN(C)c1ncc(S(=O)(=O)c2ccccc2)c(-c2ccccc2Cl)n1 0.23 nM
O=C(CSc1nc2ccccc2o1)Nc1ccccc1N1CCCCCC1 0.53 nM
O=C(c1ccccc1O)N1N=C(c2ccccc2)CC1(O)C(F)(F)F (stereo unspecified) 0.51 nM
NC(=O)c1sc2nc(N3CCCCC3)c3c(c2c1N)CCCC3 0.08 nM
N#Cc1sc2nc(N3CCCCC3)c3c(c2c1N)CCCC3 0.26 nM
Cc1ccc(S(=O)(=O)n2c3ccc(Cl)cc3c3nc(C)sc32)cc1 0.13 nM
Cc1cccc(C)c1OCc1nnc(SCC(=O)Nc2nccs2)n1-c1ccccc1 0.57 nM
CC(=O)c1ccc2c(c1)c1ccccc1n2CC(C)C 0.19 nM
Cc1cc([N+](=O)[O-])c(C)c(Br)c1C 0.91 nM
O=C(O)c1nc2nc(Cl)c(Cl)nc2[nH]1 0.87 nM
O=C(Nc1ccccc1N1CCCCC1)c1ccc2nccnc2c1 0.08 nM
O=C(Nc1ccccc1N1CCCCC1)c1cccc(F)c1 0.33 nM
O=C(Nc1ccccc1N1CCCCC1)c1ccc(F)cc1 0.41 nM
O=C(Nc1ccccc1Oc1ccccc1)c1cnccn1 0.75 nM
O=C(CNCC1CCCCC1)Nc1ccccc1N1CCCCC1 0.57 nM
O=C(Nc1ccccc1N1CCCCC1)c1cccc([N+](=O)[O-])c1 0.3 nM
O=C(Nc1ccccc1N1CCCC1)c1cc2ccccc2o1 0.19 nM
CC1CCN(c2ccccc2NC(=O)c2ccc(F)cc2)CC1 0.3 nM
CCOC(=O)c1c(N)sc(-c2ccccc2)c1C 0.8 nM
O=C(CO/N=C/c1ccccc1)N1c2ccccc2Oc2ccccc21 0.59 nM
CC1CCN(c2nc3c(c(=O)[nH]c(=O)n3C)n2CC(C)CSc2nnnn2-c2ccccc2)CC1 (stereo unspecified) 0.73 nM
COC(=O)c1cc2occc2n1Cc1cccc(C)c1 0.36 nM
CCc1nc2c(cnn2-c2ccc(Cl)cc2)c(=O)n1-c1ccc(OC)cc1 1.12 nM
COc1ccc(Cl)cc1-n1c(C)ccc1C 0.33 nM
CCCCc1nc(SCCOC)c2c(=O)n(C)c(=O)n(C)c2n1 0.46 nM
CCC(=O)Oc1ccc(C(CC)C(CC)c2ccc(OC(=O)CC)cc2)cc1 (stereo unspecified) 0.53 nM
O=c1c2ccccc2c(=O)n(Cc2ccccc2)n1Cc1ccccc1 0.08 nM
CC(=O)Oc1ccc2ccccc2c1C(NC(=O)Cc1ccccc1)c1ccccc1 (stereo unspecified) 0.32 nM
COc1ccc(CSC2=C(C#N)C(=O)NC3(CCCCC3)S2)cc1 0.76 nM
O=C(Nc1ccccc1N1CCCCC1)c1ccc(Cl)c([N+](=O)[O-])c1 0.55 nM
COc1ccc(C(=O)Nc2ccccc2N2CCCCC2)cc1[N+](=O)[O-] 0.44 nM
Cc1cccc(-n2c(CCc3ccccc3)nnc2SCC(=O)c2ccccc2)c1 0.19 nM
COc1ccccc1C(CC(=O)c1ccccc1)CC(=O)c1ccccc1 0.61 nM
O=c1[nH]c(=S)c2c(n1-c1ccccc1)CCC2 1.62 nM
Cc1cccc(/C=N/Nc2cc(N3CCOCC3)nc(N3CCOCC3)n2)c1 0.59 nM
COc1ccc2c(-c3ccccc3)cc(N3CCOCC3)nc2c1 0.43 nM
CCSc1nnc(-c2ccc(Cl)cc2)c2ccccc12 2.31 nM
COc1ccc(C2=Nn3c(nnc3C3CCCCC3)SC2)cc1OC 0.48 nM
CCOC(=O)C1=C(CC)OC(N)=C(C#N)C1c1ccsc1 (stereo unspecified) 0.52 nM
CCn1c2ccc(Cl)cc2c2nc3ccccc3nc21 0.4 nM
O=c1c2ccccc2nc(/C=C/c2ccccc2)n1CCc1ccccc1 0.1 nM
C=CCOc1c(Br)cc(/C=N/n2c(CC)n[nH]c2=S)cc1Br 0.13 nM
CC(C)c1nc(N2CCN(C(=O)c3ccccc3)CC2)c(C#N)c2c1COC(C)(C)C2 0.35 nM
Cc1nc2ccccn2c1C(=O)CSc1ccc(Cl)cc1Cl 5.69 nM
Cc1cc(C(=O)NCC(c2ccco2)N(C)C)no1 (stereo unspecified) 0.8 nM
O=S(Cc1cc(Sc2ccccc2)nc(-c2ccccc2)n1)c1ccccc1 (stereo unspecified) 0.32 nM
CCOC(=O)c1[nH]c2ccc(OC)cc2c1NS(=O)(=O)c1ccc(Cl)s1 0.39 nM
CCOC(=O)c1c(NC(=O)c2ccncc2)sc(C)c1C 0.45 nM
CCOC(=O)c1cc2sc(C)cc2n1C(C)C(=O)OCC (stereo unspecified) 0.35 nM
CCOC(=O)c1c(-c2ccc(C)cc2)csc1NC(=O)c1ccc(N2C(=O)CCC2=O)cc1 0.29 nM
CCOC(=O)CNC(=O)c1ccc2c(c1)OCCO2 0.46 nM
CCOC(=O)c1oc2ccccc2c1NC(=O)c1cccc(OC)c1OC 0.43 nM
Cc1ccccc1Cn1c(-c2cncs2)nc2ccccc21 0.55 nM
c1ccc(CCc2ccccc2-c2nc(-c3cccnc3)no2)cc1 0.18 nM
CCOC(=O)c1c(NC(=O)CSc2nnc(N)s2)sc(C)c1-c1ccc(C)cc1 0.35 nM
Cc1cccc(N=N/C(=C\O)C(=O)c2ccc(Br)cc2)c1 0.18 nM
Cc1cc(C)c(S(=O)(=O)O)c(C)n1 0.61 nM
COC(=O)c1[nH]c2ccccc2c1NS(=O)(=O)c1ccc(F)c(C)c1 0.41 nM
Cn1c(=O)[nH]c(=O)c2c1nc(CN1CCN(c3ccccc3F)CC1)n2CCCc1ccccc1 0.47 nM
S=c1[nH]nc(-c2ccc(Br)o2)n1Cc1ccccc1 0.8 nM
Cc1ccc2c3c(cccc13)-c1ccccc1C2=O 0.36 nM
Cn1c(=O)c(NCCc2ccccc2)c2c3c(cccc31)C(=O)c1ccccc1-2 0.58 nM
NC(=O)CSc1nnc(-c2cccc(S(=O)(=O)N3CCOCC3)c2)n1C1CCCCCC1 0.63 nM
CCCSc1nc(N2CCCC2)c2c(c1C#N)CC(C)(C)OC2 0.26 nM
Cc1noc(C)c1CSc1nc2sc3c(c2c(=O)n1C)CCCC3 0.89 nM
Cc1cc2ccc(C)c(C)c2nc1SCC#N 0.35 nM
C=CCn1c(CCc2cc(C(C)(C)C)c(O)c(C(C)(C)C)c2)n[nH]c1=S 0.58 nM
OCCCNc1nc(-c2ccc(Cl)cc2)nnc1-c1ccc(Br)cc1 1.44 nM
CC(OC(=O)c1oc2ccccc2c1COc1ccccc1)C(=O)NC(N)=O (stereo unspecified) 0.23 nM
